According to PubChem BioAssay (NCATS):
Active and inactive are the calls of the source. Calls follow the shape of the dose curve; as a rule, active = well fitted curve in the direction sought with a large enough effect; inconclusive = small, poorly fitted or top-dose-only effect, or another doubt; inactive = no such curve, though single readings can be large or run the other way.

Experiment: Cellular Toxicity (caspase-3) BJ (AID 658)
Conditions: BJ fibroblasts, luminescence, normalized: DMSO 0%, staurosporine 100%; series mostly up to 91.7 µM
From the text: NIH Chemical Genomics Center [NCGC]
NIH Molecular Libraries Screening Centers Network [MLSCN]
National Institutes of Environmental Health Sciences [NIEHS]
National Toxicology Program [NTP]
We have developed a 1536-well cell-based assay for quantitative high throughput screening (qHTS) against a number of cell lines to determine in vitro caspase 3/7 activity of small molecules. This particular assay uses BJ cell line which is derived from normal human foreskin fibroblast.
NCGC Assay Protocol Summary:
The Caspase-Glo 3/7 assay (Promega) is a homogeneous method to measure caspase-3 and caspase-7 activities in cultured cells. The quantitation of caspase 3/7 activity is based on the cleavage of a peptide-aminoluciferin substrate. After caspase cleaves the substrate the free aminoluciferin is liberated and serves as the substrate of luciferase, which generates the light. The luminescent signal is proportional to amount of caspase 3/7 activity present.
Using the Caspase-Glo 3/7 assay, the amount of caspase 3/7 activity was measured in the BJ cell line with complete culture medium following compound treatment for 16 hours. The assay was performed in opaque white 1536-well plates. In the screen, staurosporine and tamoxifen were used as positive controls. Library compounds were measured for their ability to cause the activation of caspase 3/7 in the cell line, as reflected by an increase in luminescence signal, in a concentration-dependent manner. Data were normalized to the controls for basal activity (DMSO only) and 100% stimulation (10 uM staurosporine). AC50 values were determined from concentration-response data modeled with the standard Hill equation.
qHTS protocol for caspase 3/7 assay in the BJ cells
[Step] [Parameter] [Value] [Description]
1. Reagent; 5 uL; 1000 the BJ cells/well
2. Time; 5 hr; 37 °C incubation
4. Controls; 23 nL; Tamoxifen 0.23 uM to 100 uM & staurosporine 1.4 pM to 100 uM
5. Time; 16 hr; 37 °C incubation
6. Reagent; 5 uL; Caspase-Glo 3/7 reagent
7. Time; 1 hr; Room Temperature
8. Detection; Luminescence; Viewlux plate reader
Keywords: caspase 3/7, apoptosis, the BJ cell line, luminescence, NTPHTS, NTPHTS_NCGC, NIEHS, EPA, DSSTox, MLSMR, MLSCN, NIH Roadmap, qHTS, NCGC
In the case of CCCCC(CC)COC(=O)c1ccccc1C(=O)O (centres undefined), the outcome is reported as “inactive”.
With CCCC(=O)c1cc(O)c(O)cc1O the outcome was “inactive”.
For CC(=O)OC/C=C(C)/C=C/C=C(C)/C=C/C1=C(C)CCCC1(C)C, the outcome was “inactive”.
For c1ccc2occc2c1, the outcome was “inactive”.
For Nc1cccc2c(N)cccc12, the outcome was “inactive”.
In the case of CC(C)(C)c1ccc(O)c(O)c1, the outcome is reported as “inactive”.
For Cc1cc(C(C)(C)C)c(O)c(C(C)(C)C)c1, the outcome was “inactive”.
In the case of C1=CC2C3C=CC(C3)C2C1 (centres undefined), the outcome is reported as “inactive”.
With COc1cc(C=O)ccc1O the outcome was “inactive”.
With CC(C)C(C)(C)C(C)(C)C(C)(C)S the outcome was “inactive”.
With O=C(c1ccccc1)c1ccccc1 the outcome was “inactive”.
In the case of OCc1c[nH]c2ccccc12, the outcome is reported as “inactive”.
With Brc1ccccc1-c1ccccc1 the outcome was “inactive”.
In the case of O=C(Oc1ccccc1)c1ccccc1O, the outcome is reported as “inactive”.
With Oc1ccccc1 the outcome was “inactive”.
With Cc1ccc(O)cc1 the outcome was “inactive”.
With O=C(NO)c1ccccc1 the outcome was “inactive”.
For CC(C)(c1ccc(O)cc1)c1ccc(O)cc1, the outcome was “inactive”.
For Nc1ccc(O)cc1, the outcome was “inactive”.
